Experimental data taken from PubChem BioAssay (EPA / NIEHS).
“And” between values parts separate entries of the source, which are not always exact repeats. Identical values can stand only once. The source made the active and inactive calls. Rule for the calls: active = hit-call score of the fitted dose curve at least 0.9, where 1 is the maximum; inactive = score below 0.9.

Experiment: CCTE_Shafer_MEA_acute_firing_rate_mean: CCTE's Neural Acute Assay for Mean Firing Rate, Shafer Lab (AID 2284009)
Protocol: CCTE_Shafer_MEA_acute assay is conducted using Axion Biosystems 48 well microelectrode array (MEA) plates and Maestro recording system. Each well of the MEA plate contains a grid of 16 microelectrodes embedded in the culture surface. Electrically active cells, such as neurons, can be cultured over the electrodes, and electrical activity in these cells can be recorded extracellularly. The spontaneous firing of neurons is captured from each electrode on a microsecond timescale providing both temporally and spatially precise data. […] The CCTE_Shafer_MEA_acute assay uses primary cultures of rat cortical neurons. As these cultures mature over time, neural networks develop functional activity and form cohesive networks in which electrical activity can be highly coordinated. Baseline 40-minute recordings are made on days post-plating 13 or 15, followed by a secondary 40-minute recording after chemical exposure.CCTE_Shafer_MEA_acute_firing_rate_mean is a component of the CCTE_Shafer_MEA_acute assay. It measures the frequency number of spikes (action potential firings) as the total number of spikes divided by the length of the recording in a microelectrode array (MEA) using Axion Biosystems Maestro 768 channel amplifier with the AxIS adaptive spike detector. The firing rate is divided by the number of electrodes to report a well-mean value. The recordings before and after chemical treatment are used to calculate a percent change in the mean firing rate in each well.Data from the assay component CCTE_Shafer_MEA_acute_firing_rate_mean was analyzed into 1 assay endpoint. This assay endpoint, CCTE_Shafer_MEA_acute_firing_rate_mean, was analyzed in the negative analysis fitting direction relative to DMSO as the negative control and baseline of activity. Using a type of functional reporter, gain or loss-of-signal activity can be used to understand electrical activity.
Spontaneous activity in the cortical cultures was recorded using an Axion Biosystems Maestro 768 channel amplifier and Axion Integrated Studios (AxIS) v1.8 (or later) software. The amplifier recorded from all channels simultaneously (gain = 1200 x; sampling rate = 12.5 kHz/channel): raw signals were filtered with a Butterworth band-pass filter (300-5000 Hz), which filters out slower local field potentials leaving only fast potentials, i.e., "spikes", arising from extracellular currents associated with action potentials (Pine 2006; Wheeler and Nam 2011). On-line spike detection of filtered signals was conducted with the AxIS adaptive spike detector, using a threshold of 8x the root mean squared (rms) noise on each channel. Any electrodes with rms noise levels greater than 5 uV were grounded (e.g., no data were recorded). Once grounded, an electrode was grounded for the duration of the experiment. All recordings were conducted at 37 C. Wells were deemed usable if on the day of the exposure >/= 10 electrodes were active (defined as >/= 5 spikes/min). On DIV 13 or 15, a minimum of three wells from one cortical culture preparation were treated with each compound (0.03-40 uM). Prior to recording baseline activity, each mwMEA plate was placed in the Maestro at 37 C and allowed to sit for 20 min while firing rates stabilized. Baseline activity (40 min) was recorded before the addition of each compound. An additional 40 min of spontaneous activity was recorded in the presence of each compound. Changes in network parameters relative to baseline were assessed following compound treatment.

SMILES | AC50 | outcome
CC/C(=C(\c1ccccc1)c1ccc(OCCN(C)C)cc1)c1ccccc1 | 2.73 µM (active) and 4.63 µM (active) | –
CCCO[Si](OCCC)(OCCC)OCCC | – | inactive
CCCCN(CCO)CCO | – | inactive
O=C(c1ccc(OCCN2CCCCC2)cc1)c1c(-c2ccc(O)cc2)sc2cc(O)ccc12 | 14100 nM (active) | –
CC(C)(CO)CO | – | inactive
CCn1cc(C(=O)O)c(=O)c2ccc(C)nc21 | 3 nM (active) | –
N[C@@H](CCC(=O)O)C(=O)O | – | inactive
CC(C)CCCC(C)(C)O | – | inactive
CC(=O)c1ccc(C)cc1 | 3 nM (active) | –
c1ccc(OCCOc2ccccc2)cc1 | – | inactive
CCCCOCCOCCO | – | inactive
